Only some compounds are listed: those with a hit (about 1.6% of all), similar ones and a draw of the others.
KCNQ2 enhance: enhances the rat KCNQ2 potassium channel; B-score at 10 µM; 310,000 compounds, 0.54% hits; CHO-K1 KCNQ2, FluxOR thallium flux fluorescence; hits give high values; O88943;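 active = fluorescence ratio B-score at least 3 SD of library B-scores, with initial fluorescence B-score within 3 of them, cut at about 5.3 in these data; same plate scores as AID 2156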;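 note: B-score of peak minus minimum over baseline fluorescence ratio after K+ and Tl+ stimulus; positive B-score means potentiation of KCNQ2 with more thallium influx and brighter signal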
Target sequence (O88943 whole entry, looked up): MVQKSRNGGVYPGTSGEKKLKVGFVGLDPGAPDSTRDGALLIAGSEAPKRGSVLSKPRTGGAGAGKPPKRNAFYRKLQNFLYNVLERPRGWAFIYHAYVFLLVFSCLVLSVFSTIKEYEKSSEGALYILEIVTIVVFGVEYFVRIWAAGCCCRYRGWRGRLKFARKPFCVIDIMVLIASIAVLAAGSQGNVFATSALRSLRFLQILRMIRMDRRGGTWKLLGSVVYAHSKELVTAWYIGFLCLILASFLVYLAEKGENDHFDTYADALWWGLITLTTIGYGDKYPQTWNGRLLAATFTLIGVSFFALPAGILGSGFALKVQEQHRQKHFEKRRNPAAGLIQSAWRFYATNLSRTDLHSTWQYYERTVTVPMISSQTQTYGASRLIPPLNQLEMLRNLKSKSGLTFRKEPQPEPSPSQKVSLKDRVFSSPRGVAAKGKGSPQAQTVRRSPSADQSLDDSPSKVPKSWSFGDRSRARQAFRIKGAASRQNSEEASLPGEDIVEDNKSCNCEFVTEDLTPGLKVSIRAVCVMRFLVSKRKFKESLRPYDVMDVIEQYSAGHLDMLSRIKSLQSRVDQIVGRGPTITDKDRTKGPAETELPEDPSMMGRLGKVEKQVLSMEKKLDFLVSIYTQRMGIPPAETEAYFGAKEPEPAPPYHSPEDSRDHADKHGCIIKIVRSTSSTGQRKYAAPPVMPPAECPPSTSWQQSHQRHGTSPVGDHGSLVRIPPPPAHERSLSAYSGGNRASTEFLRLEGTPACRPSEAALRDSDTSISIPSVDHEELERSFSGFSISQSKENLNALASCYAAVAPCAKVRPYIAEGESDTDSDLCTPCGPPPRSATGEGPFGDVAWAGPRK
KCNQ2 block: blocks the rat KCNQ2 potassium channel | B-score at 10 µM | 310,000 compounds, 1.1% hits | O88943 | CHO-K1 KCNQ2, FluxOR thallium flux, 20 min; hits give low values;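 active = fluorescence ratio B-score at most minus 3 library SDs, with starting brightness B-score within 2 library SDs, cut at about -5.5 in these data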
Kir21 confirm: confirmation of mouse Kir2.1 potassium channel inhibitors; shares compounds with KCNQ2 enhance; Kir2.1-expressing cells, FluxOR thallium flux fluorescence; hits give low values; Tl flux remaining, % of negative control (hits give low values), % at 10 µM; 2,300 compounds, 41% hits; AID 2032;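 active = Primary-screen hit whose thallium flux fell at least 3 control SD below untreated wells in both duplicates, with normal baseline fluorescence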
HEK293 Tl flux: alters thallium flux in parental HEK293 cells, Kir2.1 counter-screen; shares compounds with KCNQ2 enhance; FluxOR thallium flux fluorescence; 0% = unstimulated blank wells; 2,300 compounds, 19% hits; FluxOR signal as % of negative control (100 = no effect), % at 10 µM; AID 2105;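 active = dye signal at least 3 control SD above or below untreated wells in both duplicates, raw fluorescence within 3, either direction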;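 note: percent is based on the flux ratio of peak minus minimum fluorescence over baseline F0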
CHO-K1 ctr: parental CHO-K1 activity in KCNQ2 potentiator counter-screen | 1,200 compounds, 43% hits | activity increase over 3SD of controls, % at 10 µM | shares compounds with KCNQ2 enhance | parental CHO-K1 cells, FluxOR thallium flux fluorescence; zero = vehicle mean+3SD, 100% = vehicle-minus-blank window | AID 2282;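 active = signal rise of at least 3 SD above the untreated control mean, in both duplicate wells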;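 note: counter screen of KCNQ2 potentiator hits so any rise reflects channel-independent effects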
KCNQ1 pot spec: selectivity of KCNQ2 potentiators: effect on human KCNQ1 | shares compounds with KCNQ2 enhance | CHO KCNQ1 stable, FluxOR thallium flux fluorescence; beyond 3SD, as % of vehicle-control signal | 1,200 compounds, 28% hits | activation over 3SD threshold, % at 10 µM;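 active = fluorescence ratio rise of at least 3 SD of vehicle wells above their mean, in both replicate wells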
KCNQ2 pot confirm: confirmation of rat KCNQ2 potassium channel potentiators. shares compounds with KCNQ2 enhance. CHO-KCNQ2 cells, FluxOR thallium flux fluorescence. potentiation, less the hit threshold, % at 10 µM. 1,200 compounds, 68% hits;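 active = fluorescence ratio rising 3 SD or more over the vehicle control mean in both replicates, plus primary screen hit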;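 note: peak minus minimum thallium fluorescence divided by baseline after K/Tl stimulus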
Kir2-1 sel: mouse Kir2.1 off-target activity of KCNQ2 potentiators. shares compounds with KCNQ2 enhance. HEK293 Kir2.1, FluxOR thallium flux fluorescence. activity over 3SD threshold, % at 10 µM. 1,200 compounds, 2% hits;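 active = fluorescence ratio rise of at least 3 SD above the vehicle-control mean, seen in both replicates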
KCNQ2 W236L MoA: KCNQ2 potentiators acting on retigabine-insensitive rat KCNQ2 W236L mutant. shares compounds with KCNQ2 enhance. AID 2558. current increase over 3SD of negative controls (%), hits give high values, % at 25 µM. CHO KCNQ2-W236L, automated patch clamp current. 940 compounds, 10% hits;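 active = current increase at least 3 SD of the untreated controls above them in both duplicate recordings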
Hits are given with their value; 0 = inactive; - = no result given.

SMILES	KCNQ2 enhance	KCNQ2 block	Kir21 confirm	HEK293 Tl flux	others
Cc1ccc(-c2nc3c(c(=O)[nH]c(=O)n3CC(C)C)n2CC(C)C)cc1[N+](=O)[O-]	-	0	-	-
O=C(CCCOc1ccc(Cl)cc1Cl)NCCc1ccccn1	0	0	-	-
Cc1ccc2nc(N3CCN(CCO)CC3)nc(-c3ccccc3)c2c1	-	0	48%	0
COc1cc2c(cc1OC)C(c1ccccc1)N(C(=O)C(C)(C)C)CC2 (stereo unspecified)	-	0	-	-
CC(=O)Oc1c(-c2ccc(Br)o2)oc2ccccc2c1=O	16.2	0	0	462.0%	CHO-K1 ctr=114.1;KCNQ1 pot spec=0;KCNQ2 pot confirm=62.3;Kir2-1 sel=0;KCNQ2 W236L MoA=0
CCOC(=O)C1CCCN(C(=O)COC(=O)c2ccc(C#N)cc2)C1 (stereo unspecified)	0	0	-	-
CCN(CC1COc2ccccc2O1)C(=S)NC1CC2CCC1C2 (stereo unspecified)	12	0	0	64%	CHO-K1 ctr=37;KCNQ1 pot spec=0;KCNQ2 pot confirm=0;Kir2-1 sel=0;KCNQ2 W236L MoA=0
Fc1ccc(Nc2nnc(C(F)(F)F)s2)cc1Cl	7.2	0	0	0	CHO-K1 ctr=0;KCNQ1 pot spec=76;KCNQ2 pot confirm=16;Kir2-1 sel=0;KCNQ2 W236L MoA=0
CCCOc1ccc(N2C(=O)CC(N3CCN(CCN=CC4C(=O)CC(C)(C)CC4=O)CC3)C2=O)cc1 (stereo unspecified)	-	0	-	-
CC(=O)OC1=C(C#N)Cn2ccc3cccc1c32	0	0	55.0%	0
CCC(=O)N(CC)c1nc(-c2ccc(OC)cc2)cs1	0	0	0	0
CC(C)CNC(=O)c1ccc(COc2ccc(Cl)cc2Cl)o1	-	0	-	-
Cc1c(N=NC2=C(O)CC(C)(C)CC2=O)c(=O)n(-c2ccccc2)n1C	-	0	-	-
Cn1c(-[n+]2c(-c3ccccc3)cc(-c3ccccc3)cc2-c2ccccc2)nc2c([N+](=O)[O-])cccc21	-	0	-	-
Cc1cccc(-c2ncc(CN3CCCC(CO)(Cc4ccccc4C)C3)cn2)c1 (stereo unspecified)	-	0	-	-
CC(C)Oc1ccc(C(CCN)C2CCCCC2)cc1 (stereo unspecified)	-	0	44%	65%
CCC(Cc1ccccc1)NC(=O)CSc1ccsc1[N+](=O)[O-] (stereo unspecified)	0	0	-	-
CC1(C)CC[C@]2(CO)[C@@H](O)C[C@]3(C)C(=CCC4[C@@]5(C)CC[C@H](O)C(C)(C)C5CC[C@]43C)[C@@H]2C1 (stereo partly specified)	-	0	-	-
COc1ccc(NC2CCCN(C(=O)CN3C(=O)c4ccccc4C3=O)C2)cc1OC (stereo unspecified)	-	0	-	-
CN1N=C2c3ccccc3CCCC2C1c1ccc(F)cc1 (stereo unspecified)	-	0	-	-
O=C(c1cccc(Cl)c1)N1CCN(Cc2ccc3c(c2)OCO3)CC1	-	0	-	-
Cc1c(C)n(CCN(C)C)c2ccc(C(=O)OCCN(C)C)cc12	0	0	-	-
Cc1ccc(OCc2ccc(C(=O)NN)o2)cc1C	-	0	-	-
Cc1cccc(Nc2nc(N)nc(CN3CCN(C)CC3)n2)c1	0	0	-	-
COc1ccc(CN2CCN(C3CCC3)CC2CCO)c(F)c1 (stereo unspecified)	13.1	0	0	0	CHO-K1 ctr=0;KCNQ1 pot spec=0;KCNQ2 pot confirm=0;Kir2-1 sel=0
SMILES	KCNQ2 enhance	KCNQ2 block	Kir21 confirm	HEK293 Tl flux	others
COc1cccc2c1CCc1c-2nc2ccccc2c1C(=O)O	0	0	-	-
COc1ccc2oc(C(=O)OCC(=O)c3ccc4c(c3)OCCO4)c(C)c2c1	-	0	-	-
CCOC(=O)c1nnn(-c2nonc2N)c1CSc1ccc(C)cc1	0	0	71%	0
Nc1nc(Nc2ccc(Cl)cc2)nc2ccccc12	-	0	0	173.5%
Cc1ccc(S(=O)(=O)c2c(N)n(NC(=O)c3ccccc3C)c3nc4ccccc4nc23)cc1	0	0	0	0	CHO-K1 ctr=98;KCNQ1 pot spec=0;KCNQ2 pot confirm=0;Kir2-1 sel=0;KCNQ2 W236L MoA=0
CCOc1ccc(NC(=O)C2CC3CCC2C3)cc1 (stereo unspecified)	0	0	-	-
CCc1ccc(NC(=O)C(=O)NNC(=O)c2cccc(OC)c2)cc1	6.4	0	0	196%	CHO-K1 ctr=5.0;KCNQ1 pot spec=0;KCNQ2 pot confirm=4.9;Kir2-1 sel=0;KCNQ2 W236L MoA=0
CCCn1c(N)c(C(=O)CN2CCc3ccccc3C2)c(=O)n(C)c1=O	-	0	-	-
O=C1C(Cc2c[nH]c3ccccc23)NC(=S)N1Cc1ccccc1 (stereo unspecified)	-	0	48.0%	0
CCOc1ccc(Nc2ccnc3cc(Cl)ccc23)cc1	-	0	-	-
Cc1cccc(C)c1NC(=S)NC(=O)c1ccc(Br)o1	14.1	0	0	0	CHO-K1 ctr=0.9;KCNQ1 pot spec=0;KCNQ2 pot confirm=60.4;Kir2-1 sel=0;KCNQ2 W236L MoA=0
CCN(CC(=O)Nc1ccc(NC(C)=O)cc1)C(=O)/C=C/c1ccc2c(c1)OCO2	-	0	-	-
O=[N+]([O-])c1ccc(C2CCCC/C2=N/OCc2ccc(F)cc2)c([N+](=O)[O-])c1 (stereo unspecified)	-	0	-	-
OCCCNCc1ccc(N(c2ccccc2)c2ccccc2)cc1	-	0	23%	0
Cn1c(SCC(=O)Nc2ccc(NC(=O)c3cccc(F)c3)cc2)nnc1-c1ccncc1	-	0	-	-
CC(NS(=O)(=O)c1ccc(Br)cc1)c1ccccc1 (stereo unspecified)	-	0	47%	0
Cc1ccc(CN2CCC(c3nc4ccc(Cl)cc4[nH]3)CC2)cc1	-	0	26%	0
CCOC(=O)COc1nc(-c2ccco2)cc(-c2ccco2)c1C#N	-	0	-	-
COc1ccc(Br)cc1CN(C)C(=O)c1cnc(C)cn1	0	0	-	-
Cc1c(C(=O)NC2CCN(Cc3ccccc3)C2)oc2c(Cl)cccc12 (stereo unspecified)	-	0	0	0
O=C(O)c1ccc2c(c1)C(=O)N(N1C(=O)c3ccccc3C1=O)C2=O	-	0	-	-
CCOc1ccccc1C(=O)Nc1ccccc1C(N)=O	0	0	-	-
OC(COc1ccc2cc(Br)ccc2c1)CN1CCN(c2ccccn2)CC1 (stereo unspecified)	7.38	0	0	0	CHO-K1 ctr=0;KCNQ1 pot spec=13.9;KCNQ2 pot confirm=0;Kir2-1 sel=0
COc1cc(NC(=O)CN2CCN(CC(=O)Nc3ccccc3OC)CC2)cc(OC)c1	-	0	-	-
c1ccc(COc2ccc(CNCc3cccs3)cc2)cc1	-	0	10.5%	72.0%
Cc1ccc(NC(=O)c2cccc(NC(=O)CC3SC(N4CCCCC4)=NC3=O)c2)nc1 (stereo unspecified)	0	0	-	-
COc1cc(OC)cc(C(=O)NNc2nc3cc4c(cc3s2)OCO4)c1	0	0	-	-
Cc1cccc(N(CC(=O)NCc2ccc(F)cc2)C(=O)c2ccco2)c1	-	0	-	-
CCN1CCN(c2oc(/C=C/c3ccccc3)nc2C#N)CC1	-	0	-	-
COc1ccc(-c2noc(-c3ccccc3F)n2)cc1	0	0	-	-

Bioassay records (PubChem)
